According to PubChem BioAssay (NCATS):
Results filed as inconclusive are left out. Unmarked numbers belong to inactive results. Active and inactive are the calls of the source. Calls come from the whole dose curve; as a rule, active = well fitted curve in the direction sought with a large enough effect; inconclusive = small, poorly fitted or top-dose-only effect, or another doubt; inactive = no such curve, though single readings can be large; an effect the other way counts as inactive or inconclusive.

biological target: Calcium and integrin-binding protein 1 (Homo sapiens) (UniProt Q99828); test: Confirmatory qHTS for Identification of Calcium Integrin Binding Protein 1 (CIB1) Competitor (AID 1508617); settings: CIB1 binding competition assay, biochemical qHTS; series mostly up to 76.6 µM; activity change, negative = inhibition: at the top concentration; note: nearly all actives have a fitted effect of over 65% in size; note: potency is the fitted concentration of half-maximal effect
Sequence (Q99828 whole entry, looked up): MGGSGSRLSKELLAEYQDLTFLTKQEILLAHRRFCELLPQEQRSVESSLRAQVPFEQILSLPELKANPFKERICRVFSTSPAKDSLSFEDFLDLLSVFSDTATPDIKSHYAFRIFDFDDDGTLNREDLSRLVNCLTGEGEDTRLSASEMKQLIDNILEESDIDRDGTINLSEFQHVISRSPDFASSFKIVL
Outline: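 Fluorescence polarization competition: CIB1-GST (1 uM final) in 5 mM HEPES pH 7.4, 125 mM NaCl, 5 mM CaCl2, 0.01% Tween20 preincubated 15 min RT with compound (up to 114 uM), then FITC-alphaIIb peptide (100 nM) added, 15 min RT.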
% is set by controls: 0 for no effect and ±100 for the full control effect.

Question: With `COc1nc2ccc(Br)cc2cc1[C@@H](c1ccccc1)[C@@](O)(CCN(C)C)c1cccc2ccccc12` as the molecule, how does the Potency read?
Answer: 89.1 µM (active)

Question: Which “activity change, negative = inhibition” value does the source give for `O=C(c1ccccc1)c1c(O)cc(O)cc1O[C@@H]1O[C@H](CO)[C@@H](O)[C@H](O)[C@H]1O` here?
Answer: -12.7%

Question: With `O=C(O)CSc1cc(NS(=O)(=O)c2ccc(Br)cc2)c2ccccc2c1O` as the molecule, how does the Potency read?
Answer: 12.6 µM (active)

Question: Which Potency does the source give for `N#Cc1ccc(Nc2nc(-c3ccc(O)cc3O)cs2)cc1C(F)(F)F` here?
Answer: 50.1 µM (active)

Question: How did the Potency turn out when `Cn1sc(=O)n(Cc2ccccc2)c1=O` was run?
Answer: 7.94 µM (active)

Question: `CCC1C(=O)N(C)c2cnc(Nc3ccc(C(=O)NC4CCN(C)CC4)cc3OC)nc2N1C1CCCC1` (centres undefined) was tested. Which “activity change, negative = inhibition” value did it give?
Answer: -13.8% [at 114 µM]

biological target: Calcium and integrin-binding protein 1 (Homo sapiens) (UniProt Q99828); test: Primary qHTS for Identification of Calcium Integrin Binding Protein 1 (CIB1) Competitor (AID 1508620); settings: CIB1-GST / FITC-alphaIIb peptide fluorescence polarization; series mostly up to 114 µM; activity change, negative = inhibition: at the top concentration;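 note: GST tagged CIB1 binding a fluorescein labelled alphaIIb integrin peptide tracer; top concentration of the series differs between compounds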
Outline: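 Fluorescence polarization competition: GST-tagged CIB1 (1 uM final) preincubated with compound 15 min at room temperature, then FITC-labelled alphaIIb peptide (100 nM final) added. After 15 min at room temperature, polarization read at Ex 480/Em 540.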

Question: With `CCC(C)C(=O)OC1C(C)C2(O)C(C=C(CO)CC3(O)C(=O)C(C)=CC32)C2C(C)(C)C12OC(=O)C(C)C` (centres undefined) as the molecule, how does the “activity change, negative = inhibition” value read?
Answer: -2.69% [at 57.7 µM]

Question: `COc1ccc(-c2ccccc2)cc1NS(=O)(=O)c1cc(Cl)cc(Cl)c1O` was tested. Which “activity change, negative = inhibition” value did it give?
Answer: -15.8% [at 57.7 µM]

Question: How did the “activity change, negative = inhibition” value turn out when `CC/C(C)=C/C(=O)OC1C(OC2(C)CCC3C(C4C(C)CCC42)C3(C)C)OC(C)C(O)C1O` (centres undefined) was run?
Answer: -10.4% [at 57.7 µM]

Question: How did the “activity change, negative = inhibition” value turn out when `COc1cc(O)cc(OC2OC(CO)C(O)C(O)C2O)c1` (centres undefined) was run?
Answer: -7.83%

Question: Which “activity change, negative = inhibition” value does the source give for `C1=Cc2ccccc2C(=C2CCN(CCCCc3nn[nH]n3)CC2)c2ccccc21` here?
Answer: -2.17%

Question: With `Cc1cc(C(C)Nc2ccccc2C(=O)O)c2nc(N3CCOCC3)cc(=O)n2c1` (centres undefined) as the molecule, how does the “activity change, negative = inhibition” value read?
Answer: -4.27%

Question: For `COc1ccc(CN2CCN(CCCSc3cc(C(C)(C)C)c(O)c(C(C)(C)C)c3)CC2)c(OC)c1OC`, which “activity change, negative = inhibition” value is on record?
Answer: -0.336% [at 30.2 µM]

Question: With `C=CCC1=C[C@]2(OC)[C@H](C)[C@@H](c3ccc4c(c3)OCO4)O[C@]2(OC)CC1=O` as the molecule, how does the “activity change, negative = inhibition” value read?
Answer: -7.86% [at 57.7 µM]
